# TGFb SMAD3 inh: blocks TGF-b signaling | Potency, µM (top dose mostly 46.1 µM), most hits filed as inhibitors | 410,000 compounds, 1.2% hits | HepG2 CAGA-GFP TGF-b/SMAD3 reporter, GFP fluorescence, 18 h; TGF-beta stimulated, 500 pg/mL final; further: nearly all actives have a fitted effect of over 65% in size
#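 First, reporter cells (HEPG2 CAGA-GFP) rested 2 h at 37 degrees C. Next, compounds were pinned in and TGF-beta added to 500 pg/mL final. After 18 h, GFP was imaged per cell and summed per well.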
# HepG2 tox: HepG2 cytotoxicity, counter-screen for TGF-b inhibitors | HepG2 CAGA-GFP viability, ATP luminescence, 18 h | 410,000 compounds, 0.76% hits | Potency, µM (top dose mostly 46.1 µM), hits mostly cytotoxic
#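 HepG2 CAGA-GFP cells (1000/well, DMEM with 1% FBS) received compound, then TGF-beta at 500 pg/mL final, and were incubated 18 hours at 37 degrees C. Viability was read by CellTiter-Glo luminescence. Media-only wells were set as complete cell-killing and DMSO as no toxicity.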
# ATXN2 expr inh: ATXN2 expression inhibition. Potency, µM (titrated, usually from 57 µM), usual class: inhibitors. HEK-293 ATXN2-luciferase reporter, luminescence, 24 h. 360,000 compounds, 0.72% hits; further: nearly all actives have a fitted effect of over 55% in size
#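 qHTS (up to 57 uM final) was run with 24 h compound exposure of reporter cells at 37 °C. Each well was multiplexed: SteadyGlo luminescence measured ATXN2-luciferase expression after a fluorogenic Gly-Phe-AFC viability readout (25 uM final).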
# TDP1 cell noCPT: qHTS for Inhibitors of human tyrosyl-DNA phosphodiesterase 1 (TDP1): qHTS in cells in absence of CPT. 420,000 compounds, 15% hits. DT40 Tdp1-/- hTDP1 cells, no CPT, ATP luminescence, 48 h. Potency, µM (highest dose often 46.2 µM), most hits filed as inhibitors; further: nearly all actives have a fitted effect of over 55% in size
#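 A cellular qHTS used chicken DT40 cells lacking endogenous Tdp1 but carrying stably transfected human TDP1. Compounds were applied without camptothecin, and cell growth kinetics were judged by ATP-dependent luminescence after ≥48 hr.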
# ATXN viability: cell viability loss in ATXN counter-screen | S2 cells (HEK-293 line with an ATXN2-luciferase reporter) viability, CellTiter-Fluor protease fluorescence, 24 h | 400,000 compounds, 0.49% hits | AID 651635 | Potency, µM (highest dose often 56.7 µM), hits mostly cytotoxic; further: nearly all actives have a fitted effect of over 40% in size
# DT40 TDP1 CPT: DT40-hTDP1 cell growth loss with CPT; chicken DT40 Tdp1-/-;hTDP1 cells + 20 nM CPT, ATP luminescence, 48 h; Potency, µM (series often up to 46.2 µM), most hits filed as inhibitors; 420,000 compounds, 12% hits; AID 686979; further: nearly all actives have a fitted effect of over 55% in size
#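 Cell growth measured by CellTiter-Glo luminescence after a minimum 48 h, 37 C compound exposure with 20 nM CPT in Tdp1-knockout DT40 cells stably expressing hTDP1, seeded 400/well; qHTS titration format.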
# Numbers stand for hits; – = inactive; ? = inconclusive; · = no result shown; [ ] = another dose, or the depositor's remark. The list is not random: actives were taken first. Their share in the collection is about 17%. The call rests on the fitted dose curve; in most records, active means well fitted curve in the direction sought with a large enough effect; inconclusive means small, poorly fitted or top-dose-only effect, or another doubt; inactive means no such curve, though single readings can be large; an effect the other way counts as inactive or inconclusive.
SMILES,TGFb SMAD3 inh,HepG2 tox,ATXN2 expr inh,TDP1 cell noCPT,ATXN viability,DT40 TDP1 CPT
CCCCCCN1C[C@H](O)[C@@H](n2cc(COC(=O)c3ccccc3)nn2)C[C@@H]1c1ccccc1,–,–,–,–,–,–
CCCCC1=CC2=CC(=O)C(C)(OC(=O)CC)C(=O)C2=CN1c1ccccc1 (configuration not stated),–,–,–,16µM,–,?
C[N+](C)(CC#Cc1ccccc1)CC(=O)c1ccccc1,–,–,–,16µM,–,18µM
CC1=C(O)C(=O)C(C2=C(O)C(=O)C(C)=C(O)C2=O)=C(O)C1=O,–,–,–,–,–,–
CCOc1ccc(C(=S)N2CCCC2)c(OCC)c1,–,–,–,?,–,21µM
CCC1CN(C(=O)NCc2ccccc2)c2cc(C)ccc2O1 (configuration not stated),?,–,–,?,–,?
O=C1Nc2c(c(=O)[nH]c(=O)n2-c2ccc(F)cc2)C1(NS(=O)(=O)c1ccccc1)C(F)(F)F (configuration not stated),–,–,–,–,–,–
O=C(Nc1ccc2c(c1)OCO2)c1cc(C2CCCN(C(=O)CCCc3ccccc3)C2)on1 (configuration not stated),–,–,–,?,–,18µM
CCOc1ccccc1NC(=O)Cc1coc2ccc(C)cc12,–,–,–,16.4µM,–,?
Cc1cc(C(=O)CSc2nnc(N)s2)c(C)n1CCc1ccc(Cl)cc1,–,–,–,?,–,9.2µM
CCCC1SCC(C)(C)NC1=O (configuration not stated),–,–,–,–,–,–
Cc1ccc(OCC(=O)Nc2cccnc2Cl)cc1C,–,–,–,–,–,–
Cc1nnc(SCC(=O)NC(C)c2ccccc2)[nH]c1=O (configuration not stated),–,–,–,–,–,–
CN(C(=O)c1ccc(NC(=O)Cc2cccc(NC(=O)C3CCCN(C(=O)CCc4ccccc4)C3)c2)cc1)C1CCCC1 (configuration not stated),?,–,–,?,?,29µM
CCOc1ccccc1N1CC(c2nc3ccccc3n2CCCCOc2ccccc2)CC1=O (configuration not stated),?,–,–,–,–,–
CCCn1nnc(NC(=S)NC(=O)c2cccs2)n1,–,–,–,18.4µM,–,20.6µM
CCC(Sc1nc2ccccc2c2nc(CCn3c(C)nc4ccccc43)nn12)C(=O)Nc1ccc(F)cc1 (configuration not stated),–,–,–,2.31µM,–,?
COc1ccc(-c2nc(CSCC(=O)N3CCN(c4cccc(C)c4C)CC3)c(C)o2)cc1OC,–,–,?,23.1µM,31.6µM,18.4µM
Cc1ccc(NC(=O)Cn2c(=O)oc3ccccc32)cc1,–,–,–,–,–,–
COCCNC(=O)C1(C)CCCN(Cc2csc(-c3ccc(Cl)cc3)n2)C1 (configuration not stated),–,–,–,13µM,?,12µM
CCc1ccc(NC(=O)CSc2nccn(-c3ccc4c(c3)OCCO4)c2=O)cc1,–,–,–,?,–,18µM
O=C(CSc1oc(-c2ccco2)nc1S(=O)(=O)c1ccc(Br)cc1)c1ccccc1,–,–,–,?,–,?
CCc1cccc2c(C(=O)CN3C(=O)NC4(CCc5ccccc54)C3=O)c[nH]c12 (configuration not stated),?,–,?,4.61µM,?,4.61µM
O=C(NCc1ccccc1)C(c1ccncc1)n1c(=O)c(-c2ccccc2)nc2ccccc21 (configuration not stated),·,·,·,?,·,–
COc1ccc2[nH]cc(S(=O)(=O)c3ccc(C)c(C)c3)c(=O)c2c1,–,–,–,–,–,–
SMILES,TGFb SMAD3 inh,HepG2 tox,ATXN2 expr inh,TDP1 cell noCPT,ATXN viability,DT40 TDP1 CPT
CC(C)[C@H](NC(=O)c1c(F)cccc1F)C(=O)Nc1cccc(Br)c1,–,–,–,–,–,–
OCCN1CCN(c2ncnc3c2ncn3[C@H]2CN(Cc3cccs3)C[C@@H](CO)O2)CC1,–,–,–,–,–,?
COc1ccc(Nc2c3c(nc4ccc(NC(=O)/C=C/c5cccc(OC)c5OC)cc24)CCCC3)cc1OC,3.5µM,–,·,4.6µM,·,2.3µM
CCOc1ccccc1C(=O)Oc1c(S(=O)(=O)c2ccc(C)cc2)c(C)nn1-c1ccccc1,?,–,?,21µM,?,10µM
Cc1ccc(S(=O)(=O)N2CCC(C(=O)NNC(=O)c3ccccc3O)CC2)cc1C,?,–,?,?,–,?
COc1ccc(C(=O)N=c2sc3c(C)ccc(OC)c3n2C)cc1,–,–,–,4.1µM,?,3.3µM
CCOC(=O)c1[nH]c(C)c(C(=O)NC(CC)Cc2ccccc2)c1C (configuration not stated),–,–,–,16µM,–,?
COc1ccc2oc(C(=O)OCC(=O)Nc3ccc(C(=O)N(C)C)cc3)c(C)c2c1,–,–,–,–,–,–
CC(C)(C)NC(=O)CN(C(=O)c1snc(C(=O)NC2CCCCC2)c1N)c1ccccc1F,–,–,–,20.6µM,–,?
CCOC(=O)/C(N=Nc1c(C)n(C)n(-c2ccccc2)c1=O)=C(/O)c1ccccc1,–,–,–[11.3 µM],–,–,–
Cc1cccc(NC(=O)c2oc3ccccc3c2NC(=O)Cc2coc3ccc(C(C)C)cc23)c1,–,–,–,?,–,?
Cc1cccc(NC(=O)C(=O)NCC2CCCN2S(=O)(=O)c2cccs2)c1C (configuration not stated),?,–,–,?,–,21µM
CC1(C(=O)Nc2ccc3c(c2)OCO3)CCN1Cc1ccccc1OC(F)F (configuration not stated),–,–,–,?,?,?
COC(=O)c1cc(OC)c(OC)cc1NC(=O)c1ccc(C)cc1,–,–,–,?,–,?
O=C(CCCl)Nc1nnc(SCC(=O)NC2CCCC2)s1,?,–,–,3.3µM,–,3.3µM
COc1ccc(OCCCCn2c(C3CC(=O)N(c4cccc(Cl)c4)C3)nc3ccccc32)cc1 (configuration not stated),?,–,–,5.8µM,?,8.2µM
Cc1ccc(C(=O)Nc2cc3cc(Cl)ccc3oc2=O)cc1,–,–,·,1.5µM,·,1.2µM
COc1ccccc1/C=C/c1nc2ccccc2n1C(C)C,?,–,–,21µM,?,18µM
CCCC(=O)Oc1c(Sc2ccc(Cl)cc2)c(C)nn1-c1ccccc1,?,–,·,21µM,·,21µM
CCC(C)Sc1cccc(-c2nc3cnccn3c2NC2CCCCC2)c1 (configuration not stated),?,–,?,16.4µM,·,20.6µM
CNc1nc(C)c([N+](=O)[O-])c(Nc2ccc(OC)cc2)n1,–,–,–,23µM,–,?
COC(=O)c1cc(Cl)c(NC(=O)c2ccc(C(C)(C)C)cc2)cc1OC,–,–,–,18.4µM,–,25.9µM
COc1ccccc1-c1cn[nH]c1-c1ccc(OCc2ccccc2F)cc1O,?,22µM,?,15µM,?,18µM
CC(=O)c1c(C)n(-c2ccccc2)c2ccc(O)cc12,–,–,–,?,–,–
COc1ccc(C2CC(=O)C3=C(C2)NC(C)=C(C(=O)Nc2ccccc2C)C3c2coc3ccc(C)cc3c2=O)cc1OC (configuration not stated),–,–,–,?,–,20.6µM
O=C(COC(=O)COc1ccc(Cl)cc1)NC1CCCC1,–,–,·,–,–,–

# From PubChem BioAssay
